Measured values reported in ChEMBL document CHEMBL4808148, “HDAC6 screening dataset using tau-based substrate in an enzymatic assay yields selective inhibitors and activators” (2021).
Values joined by “and” are separate entries in the source; they are usually repeats but may differ in a detail not shown here. Equal entries are not always repeated. Among all 5,600 compounds or so, about 150 (2.7%) showed an effect of 50% or more. The full list was thinned out, with strong results kept by preference.

What was measured:
[1] = molecular target: T1, Protein deacetylase HDAC6 (Homo sapiens) (UniProt Q9UBN7); conditions: at 10 µM
T1 sequence (whole entry): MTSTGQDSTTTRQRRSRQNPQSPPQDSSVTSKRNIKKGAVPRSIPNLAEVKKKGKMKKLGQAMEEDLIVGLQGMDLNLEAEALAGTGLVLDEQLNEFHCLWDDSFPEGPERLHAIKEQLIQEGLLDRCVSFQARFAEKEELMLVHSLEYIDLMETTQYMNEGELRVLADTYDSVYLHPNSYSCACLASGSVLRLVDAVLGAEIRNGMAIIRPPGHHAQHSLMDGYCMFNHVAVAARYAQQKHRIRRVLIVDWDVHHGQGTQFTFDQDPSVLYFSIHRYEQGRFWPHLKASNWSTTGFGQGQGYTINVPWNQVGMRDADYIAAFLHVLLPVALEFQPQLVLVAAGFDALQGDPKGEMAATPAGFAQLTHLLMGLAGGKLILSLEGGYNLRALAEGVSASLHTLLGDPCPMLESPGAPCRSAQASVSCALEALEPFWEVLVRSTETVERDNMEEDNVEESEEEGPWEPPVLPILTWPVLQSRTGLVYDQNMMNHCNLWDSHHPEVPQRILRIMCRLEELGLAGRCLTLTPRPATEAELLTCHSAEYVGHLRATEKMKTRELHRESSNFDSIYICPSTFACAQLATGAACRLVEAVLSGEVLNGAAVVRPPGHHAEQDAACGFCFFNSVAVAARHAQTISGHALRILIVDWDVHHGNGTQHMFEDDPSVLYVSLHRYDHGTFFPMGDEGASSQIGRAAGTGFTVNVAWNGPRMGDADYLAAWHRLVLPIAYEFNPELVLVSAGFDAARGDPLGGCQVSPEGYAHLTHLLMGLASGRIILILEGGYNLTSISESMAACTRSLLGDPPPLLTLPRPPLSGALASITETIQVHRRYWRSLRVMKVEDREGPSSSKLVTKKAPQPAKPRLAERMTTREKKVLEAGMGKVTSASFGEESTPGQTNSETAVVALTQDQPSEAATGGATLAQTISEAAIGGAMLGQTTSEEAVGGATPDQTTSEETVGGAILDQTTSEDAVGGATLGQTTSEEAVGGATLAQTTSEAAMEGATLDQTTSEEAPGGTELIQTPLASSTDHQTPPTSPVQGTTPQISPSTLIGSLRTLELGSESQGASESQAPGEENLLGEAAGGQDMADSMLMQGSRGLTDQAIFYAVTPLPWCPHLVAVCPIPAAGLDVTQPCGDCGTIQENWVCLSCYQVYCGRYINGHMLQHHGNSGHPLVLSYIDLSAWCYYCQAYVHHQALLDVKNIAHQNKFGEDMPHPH

[2] = molecular target: Protein deacetylase HDAC6 (Homo sapiens) (UniProt Q9UBN7); conditions: at 10 µM; remark: listed apart in the source

Molecule	inhibition [1]	inhibition [2] [%]
Cn1cc(-c2ccc(S(=O)(=O)n3ccc(/C=C/C(=O)Nc4ccccc4N)c3)cc2)cn1	9.5%	
Cc1cc(C)cc(NC(=O)Nc2ccc(OS(N)(=O)=O)cc2)c1	76.1%	
O=C(NO)c1ccc2[nH]c(=O)c(CCCc3ccccc3)nc2c1	97.8%	
c1ccc(NCc2ccc(CNc3ccccn3)cc2)nc1	91.6%	
N#CCC1(n2cc(-c3ncnc4[nH]ccc34)cn2)CN(C2CCN(C(=O)c3ccnc(C(F)(F)F)c3F)CC2)C1	-4.32%	
NCc1ccc(S(N)(=O)=O)cc1	0.53%	
N#Cc1c(N)nc(SCc2csc(-c3ccc(Cl)cc3)n2)c(C#N)c1-c1ccc(OCCO)cc1	2.06%	
CN1CC(=O)N=C1NC(=O)Nc1cccc(Cl)c1	90.4%	
CCOC(=O)COc1ccc2c(=O)cc(-c3ccccc3)oc2c1	-3.12%	
Cn1ccc2cc3c(cc21)CCN3C(=O)Nc1cccnc1	69.4%	
CCCCCCCCCCCCCCCC(=O)N[C@@H](CCC(=O)NCCCC[C@H](NC(=O)[C@H](C)NC(=O)[C@H](C)NC(=O)[C@H](CCC(N)=O)NC(=O)CNC(=O)[C@H](CCC(=O)O)NC(=O)[C@H](CC(C)C)NC(=O)[C@H](Cc1ccc(O)cc1)NC(=O)[C@H](CO)NC(=O)[C@H](CO)NC(=O)[C@@H](NC(=O)[C@H](CC(=O)O)NC(=O)[C@H](CO)NC(=O)[C@@H](NC(=O)[C@H](Cc1ccccc1)NC(=O)[C@@H](NC(=O)CNC(=O)[C@H](CCC(=O)O)NC(=O)[C@H](C)NC(=O)[C@@H](N)Cc1cnc[nH]1)[C@@H](C)O)[C@@H](C)O)C(C)C)C(=O)N[C@@H](CCC(=O)O)C(=O)N[C@@H](Cc1ccccc1)C(=O)N[C@H](C(=O)N[C@@H](C)C(=O)N[C@@H](Cc1c[nH]c2ccccc12)C(=O)N[C@@H](CC(C)C)C(=O)N[C@H](C(=O)N[C@@H](CCCNC(=N)N)C(=O)NCC(=O)N[C@@H](CCCNC(=N)N)C(=O)NCC(=O)O)C(C)C)[C@@H](C)CC)C(=O)O	-0.77%	
Cc1cc(C)c(/C=C2\C(=O)Nc3ccccc32)[nH]1	2.33%	
C[C@@H]1O[C@@]2(CS1)CN1CCC2CC1.C[C@H]1O[C@]2(CS1)CN1CCC2CC1	-5.94%	
CC/C(=C(\c1ccc(O)cc1)c1ccc(OCCNC)cc1)c1ccccc1	-2.91%	
O[C@H]1CC[C@H](Nc2nc(-c3ccccc3)nc3[nH]ccc23)CC1	2.15%	
CC(C)C[C@@H](NC(=O)OCC1c2ccccc2-c2ccccc21)C(=O)O	3.37%	
CC(=O)N(OCc1ccccc1)[C@@H]1c2cc(C#N)ccc2OC(C)(C)[C@H]1O	0.48%	
Cc1cccc(C#Cc2ccccc2)n1	94.7%	
Cn1nnc(-c2ccc(-c3ccc(N4C[C@H](CO)OC4=O)cc3F)cn2)n1	86.8%	
CCCCOc1ccc(C(=O)CCN2CCCCC2)cc1	-4.56%	
O=C(CC(c1ccccc1)c1ccccc1)N1CCN(C(c2ccccc2)c2ccccc2)CC1	-2.23%	
COc1cccc(OC)c1-c1cc(C(=O)NC2(C(=O)O)C3CC4CC(C3)CC2C4)nn1-c1ccnc2cc(Cl)ccc12 (centres undefined)	0.43%	
O=C(/C=C/c1ccccc1)NC(NC(=S)Nc1ccc(Cl)cc1)C(Cl)(Cl)Cl (centres undefined)	-0.27%	
CNC(=O)c1cc2c(cn1)[nH]c1ccccc12	15.7%	

Molecule	inhibition [1]	inhibition [2] [%]
CC[C@H](CC[C@@H](C)[C@H]1CC[C@H]2[C@@H]3CC=C4C[C@@H](O[C@@H]5O[C@H](CO)[C@@H](O)[C@H](O)[C@H]5O)CC[C@]4(C)[C@H]3CC[C@]12C)C(C)C	2.47%	
CCOC(=O)c1ccc(N2NC(=O)/C(=C/c3ccc([N+](=O)[O-])o3)C2=O)cc1	3.77%	
CCCCNc1ncc(-c2ccc(CN3CCOCC3)cn2)c(N[C@H]2CC[C@H](O)CC2)n1	-9.04%	
CC(C)n1nccc1-c1ncccc1COc1cccc(O)c1C=O	0.21%	
CCN(CCNC(=O)Nc1ccccc1Br)c1cccc(C)c1	-8.23%	
CCCCCCCCCCCCCCCCNc1ccc(C(=O)O)cc1	2.63%	
N#Cc1ccc(-c2ccc(S(=O)(=O)Nc3cccc(N)n3)cc2)cc1	2.23%	
COc1ccc(/C=C\c2cc(OC)c(OC)c(OC)c2)cc1O	-2.33%	
CC(C)NCC(O)COc1ccc(CC(N)=O)cc1 (centres undefined)	8.69% and 11.7%	
COc1cc(Cc2cnc(N)nc2N)cc(OC)c1OC	-5.72%	
Cn1c(-c2ccccc2)nnc1S(C)(=O)=O	-7.28%	
COc1cc(Br)c(S(=O)(=O)Nc2ccc(C(F)(F)F)c(O[C@@H]3CCN(C)C3)c2)cc1OC	-1.99%	
CC(C)Cc1ccc([C@@H](C)C(=O)NS(C)(=O)=O)cc1	-2.75%	
COCCOCCOc1ccc(C2=N[C@@](C)(C(=O)O)CS2)c(O)c1	-6.58%	
CN(CCc1ccc(Cl)c(Cl)c1)CCN1CCCC1	3.41%	
Oc1ccc(/C=C/c2cc(O)cc(O)c2)cc1	85.4%	
O=C(Cc1ccc(-c2ccccc2)cc1)Nc1ccccn1	44.2%	
Cn1c(NCCN(CCO)CCCc2ccc([N+](=O)[O-])cc2)cc(=O)n(C)c1=O	-7.89%	
N[C@H](Cc1c[nH]cn1)C(=O)O	5.27%	
N[C@@H](C(=O)O)c1ccc(O)c(C(=O)O)c1	-2.24%	
CCN1C(C)(C)CC(Oc2ccc(C(=O)Nc3ccc(NC(=O)Nc4cc(C(C)(C)C)on4)cc3)nc2)CC1(C)C	8.01%	
O=C(O)CC/C=C\C[C@@H]1CO[C@H](c2ccccc2Cl)O[C@@H]1c1ccccc1O	11.4%	
Cc1cc(NC(=O)NCCN2CCC(O)(Cc3ccccc3)CC2)c2ccccc2n1	-3.32%	
N#Cc1cc(F)cc(-c2nc(-c3ccc(F)cn3)no2)c1	42%	

Molecule	inhibition [1]	inhibition [2] [%]
c1nc2c(NC3CCCCC3)nc(Nc3ccc(N4CCOCC4)cc3)nc2[nH]1	-4.12%	
O=C(O)c1ccc2c(c1)nc(Nc1cccc(Cl)c1)c1ccncc12	-4.86%	
COc1ccc(C(=O)C2CCN(CC(=O)N(Cc3nc4c(c(=O)[nH]3)COCC4)CC3CC3)CC2)cc1	-1.1%	
COc1cc(C(=O)N(CCC2CCCN2C)C/C(C)=C/c2ccccc2F)cc(OC)c1OC (centres undefined)	-2.86%	
COc1ccc(OCC2c3cc(OC)c(OC)cc3CCN2C(=O)c2cccc(Cl)c2)cc1 (centres undefined)	-0.3%	
COc1ccc(/C=C/C(=O)/C=C(O)/C=C/c2ccc(OC)c(OC)c2)cc1OC	4.07%	
Nc1ccc(S(N)(=O)=O)cc1	-5.55%	
O=c1cc(-c2ccccc2)oc2cc(O)c(O)c(O)c12	75.1%	
Fc1ccc(-c2nc(-c3c(F)cccc3F)[nH]c2-c2ccncc2)cc1	-5.55%	
C#Cc1cccc(Nc2ncnc3cc(OC)c(OCCCCCCC(=O)NO)cc23)c1	94.6%	
CCNC(=O)CC[C@@H](N)C(=O)O	-3.08%	
CC(C(=O)O)c1ccc2c(c1)CC(=O)c1ccccc1S2 (centres undefined)	-3.15%	
hemin, CHEMBL5308479		13.1
NS(=O)(=O)c1nn2cc(-c3ccccc3)nc2s1	82%	
O=S(=O)(O)c1ccc2[nH]c(-c3ccccc3)nc2c1	94.7%	
COc1ccc(Cl)c(Nc2nc3ccccc3nc2NS(=O)(=O)c2cccc(NC(=O)C(C)(C)N)c2)c1	-9.43%	
CCC(CC)Nc1cc(C)nc(Oc2c(C)cc(C)cc2C)c1C	-6.76%	
O=C(CN1C(=O)C2(CCCC2)NC[C@H]1c1cc(F)cc(F)c1)Nc1ccc2c(c1)C[C@@]1(C2)C(=O)Nc2ncccc21	-4.92%	
CC(=O)Nc1ccc(C(=O)Nc2ccccc2N)cc1	0.93%	
O=C(O)c1ccccc1Nc1ccc(CCc2ccc(Cl)c(Cl)c2)cc1	-6.85%	
O=C1c2ccccc2C(=O)C1c1ccc(Cl)cc1	-0.61%	
O=S(=O)(O)CC(S)CS (centres undefined)	2.52%	
O=C(CCCCCCC(=O)Nc1cccnc1)NO	98.1%	
O=Cc1ccc(CO)o1	-2.99%	

Molecule	inhibition [1]	inhibition [2] [%]
CCN1C(=O)CNc2ncc(-c3ccc(-c4nc[nH]n4)nc3C)nc21	0.29%	
CCCCCCCCCCCCCCCC(=O)OC[C@H](COP(=O)([O-])OCC[N+](C)(C)C)OC(=O)CCCCCCCCCCCCCCC	-0.71%	
Cc1ccc(O)c(/N=N/c2ccccc2)n1	99.5%	
O=C(Nc1c(-c2cccs2)nc2ccccn12)c1ccc(Cl)cc1	-6.19%	
COc1cc(C(=O)NC2CCCNC2)cc(OC)c1OC (centres undefined)	-2.46%	
CN[C@@H](C)C(=O)N[C@H](C(=O)N1CCC[C@H]1C(=O)Nc1sc(-c2ncco2)nc1-c1ccccc1)C1CCCCC1	-6.76%	
COc1ccc(Cl)cc1[C@]1(F)C(=O)Nc2cc(C(F)(F)F)ccc21	-2.57%	
C[C@H](NC(=O)Cc1cc(F)cc(F)c1)C(=O)N[C@H](C(=O)OC(C)(C)C)c1ccccc1	-6.8%	
OC[C@H]1O[C@@H](c2ccc(F)c(Cc3cc4ccccc4s3)c2)[C@H](O)[C@@H](O)[C@@H]1O	-2.47%	
COc1ccc(-c2nc(N3CCOCC3)c3sc(CN(C)c4ncc(C(=O)NO)cn4)cc3n2)cn1	97.1%	
Cc1nc2ccccc2c(-c2ccc3c4c(ccnc24)CCO3)c1[C@H](OC(C)(C)C)C(=O)O	-1.87%	
Oc1ccc(OCc2ccccc2)cc1	87%	
CCc1nn(CCO)c(CC)c1Oc1cc(C#N)cc(C#N)c1	-5.93%	
Fc1ccc(-c2cncc(CN3CCN(c4cccc5c4OCCO5)CC3)c2)cc1	2%	
O=C(O)c1ccccc1	3.92%	
O=c1c(-c2ccc(O)cc2)coc2c(C3OC(CO)C(O)C(O)C3O)c(O)ccc12 (centres undefined)	-5.66%	
CN1CCC(NC(=O)c2cc(-c3c(O)cc(O)cc3Oc3ccc([N+](=O)[O-])cc3)on2)CC1	-7.8%	
CC(C)(C)C(O)/C=C/c1ccc2c(c1)OCO2 (centres undefined)	8.28%	
O=C(CCCCCN1C(=O)c2cccc3cccc(c23)C1=O)NO	98.7%	
O=c1cc(N2CCN(c3cccc(C(F)(F)F)c3)CC2)[nH]c(=O)n1C1CCCCC1	-1.42%	
O=C(Nc1ccc(C(O)(C(F)(F)F)C(F)(F)F)cc1)c1ccc(C(F)(F)F)cc1	0.41%	
BISMUTH SUBGALLATE, CHEMBL1592101		-3.52
